Test in all cases: DAPPL (digital affinity profiling via proximity ligation, sequencing); 10 mM Tris-HCl pH 7.5, 50 mM NaCl, 1 mM DTT, 4% glycerol, room temperature, 30 min; GST-TFs on glutathione beads, 16-mer random dsDNA library, 0.1% formaldehyde crosslink after washing; high values mean tight binding
Assay [1] deals with T1, FEV (Homo sapiens, UniProt Q99581 1-238).
T1 sequence: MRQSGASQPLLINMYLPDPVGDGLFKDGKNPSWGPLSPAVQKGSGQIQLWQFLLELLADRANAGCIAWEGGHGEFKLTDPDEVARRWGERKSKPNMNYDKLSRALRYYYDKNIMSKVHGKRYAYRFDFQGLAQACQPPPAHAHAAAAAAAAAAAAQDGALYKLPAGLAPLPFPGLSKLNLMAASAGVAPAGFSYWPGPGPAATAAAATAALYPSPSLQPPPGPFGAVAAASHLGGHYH
To be noted: protein: recombinant; tags: N-terminal GST; dsDNA, one strand shown. A digest of the protocol: (§1)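 Human transcription factors were made in yeast as GST fusions, captured on glutathione beads and barcoded with DNA. With a tag-only sample included, the pool was incubated with 200 nmole of a random double-stranded 16-mer DNA library in Tris/NaCl/DTT/glycerol buffer at room temperature for 30 min, then crosslinked with 0.1% formaldehyde after washing, ligated by proximity, amplified and sequenced. For binding signal, each hexamer's read frequency for a factor is divided by its frequency for the tag-only sample.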

Assay [2] concerns the target ETV5 (Homo sapiens, UniProt P41161 1-510). To be noted: protein: recombinant; tags: N-terminal GST; dsDNA, one strand shown. A digest of the protocol:
as §1

The target of assay [3] is HSF1 (Homo sapiens, UniProt Q00613 1-529). Conditions: protein: recombinant; tags: N-terminal GST; chain copies: 3; dsDNA, one strand shown. A digest of the protocol:
as §1

In assay [4] the target is T2, SPIC (Homo sapiens, UniProt Q8N5J4 1-248).
T2 sequence: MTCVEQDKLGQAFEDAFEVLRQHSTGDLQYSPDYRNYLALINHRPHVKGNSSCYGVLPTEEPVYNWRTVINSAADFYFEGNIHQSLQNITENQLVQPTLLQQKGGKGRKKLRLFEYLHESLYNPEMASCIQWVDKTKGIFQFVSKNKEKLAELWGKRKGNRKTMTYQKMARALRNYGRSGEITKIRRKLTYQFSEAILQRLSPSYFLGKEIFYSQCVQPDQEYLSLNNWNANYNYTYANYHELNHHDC
Conditions: protein: recombinant; tags: N-terminal GST; dsDNA, one strand shown. A digest of the protocol:
as §1

The target of assay [5] is ELF4 (Homo sapiens, UniProt Q99607 1-663). To be noted: protein: recombinant; tags: N-terminal GST; dsDNA, one strand shown. In outline:
as §1

For assay [6], the target named is T3, ELK4 (Homo sapiens, UniProt P28324-2 1-405).
T3 sequence: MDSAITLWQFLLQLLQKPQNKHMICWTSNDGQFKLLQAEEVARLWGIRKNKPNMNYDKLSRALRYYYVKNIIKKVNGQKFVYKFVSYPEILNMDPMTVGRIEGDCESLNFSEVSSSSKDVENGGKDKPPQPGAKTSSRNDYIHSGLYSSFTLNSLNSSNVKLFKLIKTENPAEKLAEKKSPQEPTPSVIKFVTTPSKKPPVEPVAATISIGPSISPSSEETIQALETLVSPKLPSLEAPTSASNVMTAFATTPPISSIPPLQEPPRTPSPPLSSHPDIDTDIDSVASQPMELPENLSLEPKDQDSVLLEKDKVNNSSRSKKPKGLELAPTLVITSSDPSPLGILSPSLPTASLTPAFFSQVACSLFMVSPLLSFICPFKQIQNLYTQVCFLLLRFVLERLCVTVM
To be noted: protein: recombinant; tags: N-terminal GST; dsDNA, one strand shown. A digest of the protocol:
as §1

Assay [7] concerns the target T4, ETV2 (Homo sapiens, UniProt O00321 1-342).
T4 sequence: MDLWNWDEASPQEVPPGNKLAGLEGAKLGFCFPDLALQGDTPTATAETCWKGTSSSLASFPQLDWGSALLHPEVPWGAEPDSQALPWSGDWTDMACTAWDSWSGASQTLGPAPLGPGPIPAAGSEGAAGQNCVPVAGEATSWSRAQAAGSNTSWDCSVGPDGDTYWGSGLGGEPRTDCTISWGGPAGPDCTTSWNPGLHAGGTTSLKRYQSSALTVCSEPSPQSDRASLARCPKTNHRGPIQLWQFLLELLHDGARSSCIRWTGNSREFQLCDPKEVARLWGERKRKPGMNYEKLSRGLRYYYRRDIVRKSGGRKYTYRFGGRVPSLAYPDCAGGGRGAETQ
Conditions: protein: recombinant; tags: N-terminal GST; dsDNA, one strand shown. In outline: as §1

The target of assay [8] is T5, ELF3 (Homo sapiens, UniProt P78545 1-371).
T5 sequence: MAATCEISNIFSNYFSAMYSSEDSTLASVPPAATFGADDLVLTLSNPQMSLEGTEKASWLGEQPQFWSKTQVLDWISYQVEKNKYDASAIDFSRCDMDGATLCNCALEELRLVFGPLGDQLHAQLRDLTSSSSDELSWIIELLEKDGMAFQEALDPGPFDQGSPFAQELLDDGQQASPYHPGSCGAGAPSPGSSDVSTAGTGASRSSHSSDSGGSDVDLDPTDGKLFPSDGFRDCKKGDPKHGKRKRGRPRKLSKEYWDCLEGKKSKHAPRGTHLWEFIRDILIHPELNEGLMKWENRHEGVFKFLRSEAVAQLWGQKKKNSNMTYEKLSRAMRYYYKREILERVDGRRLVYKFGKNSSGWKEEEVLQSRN
To be noted: protein: recombinant; tags: N-terminal GST; dsDNA, one strand shown. In outline: as §1

The target in assay [9] is CRX (Homo sapiens, UniProt O43186 1-299). To be noted: protein: recombinant; tags: N-terminal GST; dsDNA, one strand shown. In outline: as §1
CRX, sequence (O43186 whole entry): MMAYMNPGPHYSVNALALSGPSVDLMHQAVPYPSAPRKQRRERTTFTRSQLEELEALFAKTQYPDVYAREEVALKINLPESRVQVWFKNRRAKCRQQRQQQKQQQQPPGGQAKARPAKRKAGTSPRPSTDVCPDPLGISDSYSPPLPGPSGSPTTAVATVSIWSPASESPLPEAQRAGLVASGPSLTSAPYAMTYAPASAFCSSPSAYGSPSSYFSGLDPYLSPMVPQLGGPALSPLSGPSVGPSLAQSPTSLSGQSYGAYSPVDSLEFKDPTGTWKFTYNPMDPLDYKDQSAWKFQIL
Assay [10] concerns the target ETV1 (Homo sapiens, UniProt P50549 1-477). To be noted: protein: recombinant; tags: N-terminal GST; dsDNA, one strand shown. In outline:
as §1

In assay [11] the target is T6, ERF (Homo sapiens, UniProt P50548 1-548).
T6 sequence: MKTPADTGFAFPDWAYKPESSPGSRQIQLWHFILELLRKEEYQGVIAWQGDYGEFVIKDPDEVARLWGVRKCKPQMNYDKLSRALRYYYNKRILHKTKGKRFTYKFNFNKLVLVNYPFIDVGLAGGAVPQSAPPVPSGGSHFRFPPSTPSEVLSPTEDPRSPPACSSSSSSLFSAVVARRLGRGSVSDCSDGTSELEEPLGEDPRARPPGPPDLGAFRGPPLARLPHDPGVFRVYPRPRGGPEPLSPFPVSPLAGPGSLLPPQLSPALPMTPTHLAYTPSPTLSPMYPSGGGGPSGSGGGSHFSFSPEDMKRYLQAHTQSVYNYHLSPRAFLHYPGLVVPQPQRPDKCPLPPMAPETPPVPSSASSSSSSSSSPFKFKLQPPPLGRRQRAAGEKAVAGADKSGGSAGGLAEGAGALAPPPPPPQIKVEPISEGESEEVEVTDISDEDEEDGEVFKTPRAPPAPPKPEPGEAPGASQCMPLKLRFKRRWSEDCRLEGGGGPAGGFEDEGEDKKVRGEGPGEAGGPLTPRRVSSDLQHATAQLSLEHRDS
Conditions: protein: recombinant; tags: N-terminal GST; dsDNA, one strand shown. A digest of the protocol:
as §1

Assay [12] has as its target T7, ETV3L (Homo sapiens, UniProt Q6ZN32 1-361).
T7 sequence: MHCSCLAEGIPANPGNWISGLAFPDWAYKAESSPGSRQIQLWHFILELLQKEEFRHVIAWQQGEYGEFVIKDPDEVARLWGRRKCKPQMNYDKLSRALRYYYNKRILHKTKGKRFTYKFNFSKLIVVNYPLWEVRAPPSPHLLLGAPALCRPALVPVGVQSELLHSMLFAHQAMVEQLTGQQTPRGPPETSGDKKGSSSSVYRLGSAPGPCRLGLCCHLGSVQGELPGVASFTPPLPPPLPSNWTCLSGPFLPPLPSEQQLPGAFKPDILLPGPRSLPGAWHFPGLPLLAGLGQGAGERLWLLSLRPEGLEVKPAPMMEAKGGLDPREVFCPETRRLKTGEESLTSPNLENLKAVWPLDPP
Conditions: protein: recombinant; tags: N-terminal GST; dsDNA, one strand shown. In outline:
as §1

For assay [13], the target named is T8, ETS2 (Homo sapiens, UniProt P15036 1-469).
T8 sequence: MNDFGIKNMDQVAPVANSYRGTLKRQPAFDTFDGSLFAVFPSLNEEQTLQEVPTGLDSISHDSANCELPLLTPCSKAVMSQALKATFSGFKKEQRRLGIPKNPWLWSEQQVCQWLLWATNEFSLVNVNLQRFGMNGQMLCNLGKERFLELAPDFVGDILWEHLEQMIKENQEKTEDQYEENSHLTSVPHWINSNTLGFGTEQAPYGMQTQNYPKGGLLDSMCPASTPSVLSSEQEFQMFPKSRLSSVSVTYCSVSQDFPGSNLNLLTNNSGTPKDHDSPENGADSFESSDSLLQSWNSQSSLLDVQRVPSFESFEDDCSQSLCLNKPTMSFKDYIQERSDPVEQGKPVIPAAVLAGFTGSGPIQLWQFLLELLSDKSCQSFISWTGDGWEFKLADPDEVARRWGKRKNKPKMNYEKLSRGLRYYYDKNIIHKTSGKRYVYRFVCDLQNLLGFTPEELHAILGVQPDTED
To be noted: protein: recombinant; tags: N-terminal GST; dsDNA, one strand shown. In outline:
as §1

The target of assay [14] is T9, SPDEF (Homo sapiens, UniProt O95238 1-335).
T9 sequence: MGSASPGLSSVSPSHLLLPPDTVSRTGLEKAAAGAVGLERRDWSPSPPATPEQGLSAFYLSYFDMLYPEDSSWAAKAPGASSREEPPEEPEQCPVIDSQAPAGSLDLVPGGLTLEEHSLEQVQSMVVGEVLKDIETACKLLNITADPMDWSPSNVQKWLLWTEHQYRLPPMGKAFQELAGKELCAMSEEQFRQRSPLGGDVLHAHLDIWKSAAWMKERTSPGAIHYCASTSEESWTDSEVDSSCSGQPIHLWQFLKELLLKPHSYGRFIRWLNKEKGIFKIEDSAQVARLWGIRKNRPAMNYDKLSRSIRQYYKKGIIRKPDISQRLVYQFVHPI
To be noted: protein: recombinant; tags: N-terminal GST; dsDNA, one strand shown. A digest of the protocol:
as §1

Assay [15] concerns the target T10, ETV7 (Homo sapiens, UniProt Q9Y603 1-341).
T10 sequence: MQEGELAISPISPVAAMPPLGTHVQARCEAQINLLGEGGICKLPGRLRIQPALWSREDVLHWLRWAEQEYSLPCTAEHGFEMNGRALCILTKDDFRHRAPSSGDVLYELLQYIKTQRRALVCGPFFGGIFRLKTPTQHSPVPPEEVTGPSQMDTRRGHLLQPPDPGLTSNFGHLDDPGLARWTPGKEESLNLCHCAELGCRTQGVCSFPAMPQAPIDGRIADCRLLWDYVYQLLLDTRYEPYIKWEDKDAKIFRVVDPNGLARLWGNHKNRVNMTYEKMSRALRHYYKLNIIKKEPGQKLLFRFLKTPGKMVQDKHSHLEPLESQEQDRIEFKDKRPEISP
To be noted: protein: recombinant; tags: N-terminal GST; dsDNA, one strand shown. A digest of the protocol: as §1

Assay [16] concerns the target T11, ELF5 (Homo sapiens, UniProt Q9UKW6-2 1-255).
T11 sequence: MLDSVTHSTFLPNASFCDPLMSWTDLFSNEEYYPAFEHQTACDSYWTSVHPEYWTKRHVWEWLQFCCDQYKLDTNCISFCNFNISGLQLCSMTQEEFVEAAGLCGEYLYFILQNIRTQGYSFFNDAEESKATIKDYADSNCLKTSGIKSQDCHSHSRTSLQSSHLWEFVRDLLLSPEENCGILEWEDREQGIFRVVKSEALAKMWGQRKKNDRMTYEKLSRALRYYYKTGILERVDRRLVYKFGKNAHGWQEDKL
Conditions: protein: recombinant; tags: N-terminal GST; dsDNA, one strand shown. A digest of the protocol:
as §1

In assay [17] the target is T12, ETV3 (Homo sapiens, UniProt P41162-2 1-143).
T12 sequence: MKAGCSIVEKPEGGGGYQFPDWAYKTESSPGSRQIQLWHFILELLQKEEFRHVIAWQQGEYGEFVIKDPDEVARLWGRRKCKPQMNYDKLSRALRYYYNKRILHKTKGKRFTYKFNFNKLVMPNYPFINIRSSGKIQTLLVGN
Conditions: protein: recombinant; tags: N-terminal GST; dsDNA, one strand shown. A digest of the protocol:
as §1

Assay [18] has as its target ETV6 (Homo sapiens, UniProt P41212 1-452). To be noted: protein: recombinant; tags: N-terminal GST; dsDNA, one strand shown. In outline: as §1

ETV1, sequence (P50549 whole entry): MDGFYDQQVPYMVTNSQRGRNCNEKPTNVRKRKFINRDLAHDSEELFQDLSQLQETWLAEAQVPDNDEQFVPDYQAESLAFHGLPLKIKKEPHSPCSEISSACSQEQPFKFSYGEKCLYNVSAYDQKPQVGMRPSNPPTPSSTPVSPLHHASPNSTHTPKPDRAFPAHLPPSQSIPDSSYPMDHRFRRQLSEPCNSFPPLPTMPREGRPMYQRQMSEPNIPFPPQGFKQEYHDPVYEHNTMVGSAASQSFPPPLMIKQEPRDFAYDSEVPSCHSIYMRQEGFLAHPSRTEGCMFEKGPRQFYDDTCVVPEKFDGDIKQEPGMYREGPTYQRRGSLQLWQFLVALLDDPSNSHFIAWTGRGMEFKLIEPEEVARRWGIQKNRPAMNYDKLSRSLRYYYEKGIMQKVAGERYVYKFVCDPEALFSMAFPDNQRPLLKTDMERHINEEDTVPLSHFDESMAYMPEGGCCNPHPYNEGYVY
HSF1, sequence (Q00613 whole entry): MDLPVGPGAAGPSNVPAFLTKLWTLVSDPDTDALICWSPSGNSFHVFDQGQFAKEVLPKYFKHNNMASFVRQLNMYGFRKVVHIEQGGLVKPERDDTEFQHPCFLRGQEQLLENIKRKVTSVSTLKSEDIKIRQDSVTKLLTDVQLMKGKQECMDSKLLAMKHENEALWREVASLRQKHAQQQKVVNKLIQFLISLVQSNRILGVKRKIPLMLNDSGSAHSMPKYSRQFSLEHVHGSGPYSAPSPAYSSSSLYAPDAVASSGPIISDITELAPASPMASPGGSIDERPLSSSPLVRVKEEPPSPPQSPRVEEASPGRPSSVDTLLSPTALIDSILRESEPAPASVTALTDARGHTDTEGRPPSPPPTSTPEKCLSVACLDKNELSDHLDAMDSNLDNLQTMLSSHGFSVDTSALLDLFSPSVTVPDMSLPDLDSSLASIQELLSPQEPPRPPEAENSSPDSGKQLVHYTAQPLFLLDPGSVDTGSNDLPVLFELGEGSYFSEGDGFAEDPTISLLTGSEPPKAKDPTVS
ELF4, sequence (Q99607 whole entry): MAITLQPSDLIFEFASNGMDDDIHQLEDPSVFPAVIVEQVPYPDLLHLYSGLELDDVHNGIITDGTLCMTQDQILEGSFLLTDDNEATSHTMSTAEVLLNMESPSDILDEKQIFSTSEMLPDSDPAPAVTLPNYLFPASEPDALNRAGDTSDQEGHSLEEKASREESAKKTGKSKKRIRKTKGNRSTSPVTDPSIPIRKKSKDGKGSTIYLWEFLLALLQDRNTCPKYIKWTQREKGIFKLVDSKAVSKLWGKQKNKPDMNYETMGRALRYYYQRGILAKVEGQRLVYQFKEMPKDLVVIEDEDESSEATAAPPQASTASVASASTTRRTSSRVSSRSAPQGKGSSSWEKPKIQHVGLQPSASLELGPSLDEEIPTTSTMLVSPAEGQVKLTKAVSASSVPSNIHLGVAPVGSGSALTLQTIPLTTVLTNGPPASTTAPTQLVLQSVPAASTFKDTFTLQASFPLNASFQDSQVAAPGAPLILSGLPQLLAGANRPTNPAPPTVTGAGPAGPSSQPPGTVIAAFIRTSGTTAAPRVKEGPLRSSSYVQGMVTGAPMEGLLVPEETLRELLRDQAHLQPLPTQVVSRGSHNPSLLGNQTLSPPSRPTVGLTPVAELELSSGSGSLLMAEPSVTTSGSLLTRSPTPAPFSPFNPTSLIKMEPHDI
ETV6, sequence (P41212 whole entry): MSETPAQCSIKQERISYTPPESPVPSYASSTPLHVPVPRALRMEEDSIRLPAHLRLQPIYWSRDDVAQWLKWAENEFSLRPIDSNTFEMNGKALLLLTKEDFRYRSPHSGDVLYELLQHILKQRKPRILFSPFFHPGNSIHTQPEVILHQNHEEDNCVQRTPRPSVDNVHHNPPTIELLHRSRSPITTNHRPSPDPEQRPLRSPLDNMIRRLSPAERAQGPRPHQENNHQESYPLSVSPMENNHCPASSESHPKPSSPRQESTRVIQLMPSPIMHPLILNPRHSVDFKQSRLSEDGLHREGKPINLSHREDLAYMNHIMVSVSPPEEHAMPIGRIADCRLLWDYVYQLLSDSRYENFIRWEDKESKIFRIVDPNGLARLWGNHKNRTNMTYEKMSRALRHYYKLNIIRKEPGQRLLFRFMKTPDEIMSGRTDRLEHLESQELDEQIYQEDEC
ETV5, sequence (P41161 whole entry): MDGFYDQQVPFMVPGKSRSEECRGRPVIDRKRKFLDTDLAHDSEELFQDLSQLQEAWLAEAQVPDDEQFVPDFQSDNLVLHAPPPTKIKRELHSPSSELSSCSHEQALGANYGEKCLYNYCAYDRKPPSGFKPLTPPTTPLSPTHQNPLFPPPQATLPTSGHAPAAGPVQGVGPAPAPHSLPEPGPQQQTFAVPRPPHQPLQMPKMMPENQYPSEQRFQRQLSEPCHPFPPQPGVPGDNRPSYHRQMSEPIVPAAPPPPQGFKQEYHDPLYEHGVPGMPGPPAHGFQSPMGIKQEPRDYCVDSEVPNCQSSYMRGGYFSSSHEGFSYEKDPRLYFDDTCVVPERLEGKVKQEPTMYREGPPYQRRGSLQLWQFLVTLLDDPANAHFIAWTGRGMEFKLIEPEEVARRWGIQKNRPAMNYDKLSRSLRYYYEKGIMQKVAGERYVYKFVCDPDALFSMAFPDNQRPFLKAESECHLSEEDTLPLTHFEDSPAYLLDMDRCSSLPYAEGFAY

Consider ACTCTT, for which the binding signal in assay [1] is 1.18 fold enrichment (6-mer frequency, TF over GST control); in assay [2], 1.29 fold enrichment (6-mer frequency, TF over GST control); in assay [3] it was 1.12 fold enrichment (6-mer frequency, TF over GST control); in assay [4], 1.3 fold enrichment (6-mer frequency, TF over GST control); in assay [5], 1.26 fold enrichment (6-mer frequency, TF over GST control); in assay [6] it was 1.35 fold enrichment (6-mer frequency, TF over GST control). Besides, the binding signal in [7] was 1.31 fold enrichment (6-mer frequency, TF over GST control); in assay [8] it was 1.14 fold enrichment (6-mer frequency, TF over GST control); in [9] it was 1.19 fold enrichment (6-mer frequency, TF over GST control); in assay [10], 1.33 fold enrichment (6-mer frequency, TF over GST control); in assay [11], 1.31 fold enrichment (6-mer frequency, TF over GST control); in [12] it was 1.27 fold enrichment (6-mer frequency, TF over GST control). Also, the binding signal in assay [13] was 1.15 fold enrichment (6-mer frequency, TF over GST control); in [14], 1.18 fold enrichment (6-mer frequency, TF over GST control); in [15] it was 1.29 fold enrichment (6-mer frequency, TF over GST control); in [16] it was 1.34 fold enrichment (6-mer frequency, TF over GST control); in [17], 1.25 fold enrichment (6-mer frequency, TF over GST control); in assay [18] it was 1.25 fold enrichment (6-mer frequency, TF over GST control).

The values are drawn from paper PMC7862700, “An all-to-all approach to the identification of sequence-specific readers for epigenetic DNA modifications on cytosine”.
